A selection: hits, their analogues and other compounds. The true share with any hit is near 4.6%.
TIM10 inh: growth inhibitors of isogenic TIM10 control yeast, primary screen, counter-screen for tim10-1 yeast inhibitor project, luminescence, uHTS. AID 463195, 2010. S. cerevisiae TIM10 strain growth, BacTiter-Glo luminescence, 24 h. inhibition, % at 10 µM. 330,000 compounds, 1.4% hits;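 active = inhibition of 40% or more at the single tested concentration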;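 also: wild-type TIM10 isogenic control strain grown at permissive 25 °C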
SKKanGAS inh: S. pyogenes SKKanGAS growth inhibitors in kanamycin, primary screen, streptokinase expression inhibitor project, SKKanGAS strain, BacTiter-Glo luminescence. 6 h. inhibition, % at 7.5 µM. 300,000 compounds, 1.3% hits. AID 1662, 2009;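 active = mean replicate score, as percent of positive control median, at least 50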;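 also: strain carries kanamycin resistance gene driven by streptokinase promoter and grows in 40 µg/ml kanamycin; loss of luminescence reflects streptokinase promoter inhibition or plain growth inhibition; 0% = median of DMSO wells and 100% = positive control at its reference dose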
tim10-1 inh: growth inhibitors of tim10-1 mutant yeast, primary screen, luminescence, uHTS; 330,000 compounds, 2.2% hits; inhibition, % at 20 µM; S. cerevisiae tim10-1 ts strain growth, BacTiter-Glo, 24 h;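 active = inhibition of at least 40%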;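 also: mutant grown at 25 °C; 0% = DMSO wells with yeast and 100% = wells holding no yeast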
NALP3 yeast inh: NALP3 inflammasome inhibitors in reconstituted yeast, primary screen, luminescence, uHTS. Yeast reconstituted NLRP3/ASC/caspase-1, beta-gal luminescence, 24 h. inhibition, % at 10 µM. 330,000 compounds, 0.39% hits. AID 2825, 2010;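 active = inhibition of 50% or more; inactive = inhibition below 50%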;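 also: plate controls were induced DMSO wells for no effect and uninduced yeast grown without galactose for full effect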
tim23-1 inh: growth inhibitors of tim23-1 mutant yeast, primary screen, luminescence, uHTS; S. cerevisiae tim23-1 growth, BacTiter-Glo luminescence, 24 h; inhibition, % at 20 µM; 330,000 compounds, 1.3% hits;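 active = growth inhibition of the mutant yeast at or above 50%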;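 also: temperature-sensitive mutant grown at 25 °C; plate controls were DMSO-treated mutant yeast for no effect and medium wells lacking yeast for full effect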
tim10-1 confirm: growth inhibitors of tim10-1 mutant yeast, confirmation, single concentration, luminescence, S. cerevisiae | shares compounds with tim10-1 inh | S. cerevisiae tim10-1 ts strain growth, BacTiter-Glo, 24 h | inhibition, % at 20 µM | 7,400 compounds, 56% hits;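 active = inhibition of yeast growth at or above a set limit in either of two repeat tests at 20 µM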;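 also: tim10-1 mutant grown at permissive 25 °C to find synthetic lethal compounds; 0% = DMSO yeast wells and 100% = medium wells without yeast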
TIM10 conf: growth inhibitors of wild-type TIM10 yeast, confirmation, counter-screen for tim10-1 synthetic lethality project, single concentration, luminescence, S. cerevisiae | S. cerevisiae tim10 strain growth, BacTiter-Glo luminescence, 24 h | inhibition, % at 10 µM | AID 463215, 2010 | shares compounds with TIM10 inh | 4,600 compounds, 63% hits;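 active = inhibition of yeast growth at or above a set limit in either of two replicates at 10 µM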;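 also: this counterscreen used the strain with wild-type TIM10; 0% = yeast with DMSO and 100% = medium wells lacking yeast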
* marks the source's active call; other numbers are inactive results; . = not tested or not shown.

SMILES	TIM10 inh	SKKanGAS inh	tim10-1 inh	NALP3 yeast inh	tim23-1 inh	tim10-1 confirm	TIM10 conf
CCC(Sc1nc(C)cc(C)n1)C(=O)Nc1nccs1 (configuration not stated)	-24.5	0.8	-28.3	-4.8	-36.0	.	.
CC(C)(C)c1ccc(-c2n[nH]c(=S)n2C2CCCC2)cc1	44.5*	0.1	41.3*	17.6	47.5	29.8*	45.1*
O=S(=O)(c1ccccc1)N1CCC(O)(CSc2ccc(Cl)cc2)CC1	43.0*	-4.7	43.7*	-2.2	33.8	36.5*	25.4
COc1ccccc1CNC(=O)Cn1cccc1C(=O)c1ccccc1C	3.9	-19.5	19.3	3.4	19.1	.	.
O=C(COc1ccc(Cl)cc1)NNC(=O)c1cccnc1	-3.9	-8.2	-6.8	-8.1	1.1	.	.
Cc1ccc(-c2nn(-c3ccccc3)c3[nH]c(=O)c(CNCc4ccccc4)cc23)cc1	43.3*	32.9	52.5*	25.1	47.3	46.8*	42.1*
Cc1ccc(/C=C(\C#N)C(=O)Nc2cccc(C)n2)cc1	18.7	0.9	33.2	6.7	43.7	.	.
Cc1ccccc1NC(=S)c1ccc2ccccc2n1	40.1*	29.4	42.6*	30.1	43.7	20.2	37.2*
CCc1ccc2c(c1)C(=O)c1ccccc1C2=O	16.4	-18.7	14.2	3.9	22.6	.	.
Cc1nn(-c2ccc(F)cc2)c(C)c1NS(=O)(=O)c1ccc(Cl)cc1	50.9*	-1.7	48.2*	6.3	48.0	39.9*	22.1
N/C(=N\OC(=O)c1ccc(Br)cc1)c1ccccc1	50.2*	5.7	55.1*	14.5	40.2	52.0*	67.3*
Cc1ccc(NC(=O)CCC(=O)c2cccs2)cc1F	0.3	-1.2	-51.9	37.9	-2.1	.	.
COc1ccc([N+](=O)[O-])cc1NC(=O)Cc1ccccc1Cl	0.3	3.7	16.5	7.2	-1.5	.	.
O=C1c2ccccc2COc2ccc(O)cc21	33.2	1.9	25.2	28.2	31.3	.	.
O=C(c1ccc(-c2ccc([N+](=O)[O-])cc2)o1)N1CCCCC1	40.0*	-5.0	54.2*	-18.0	33.3	46.2*	25.4
Cc1cc(C)n(/N=C/c2cc([N+](=O)[O-])ccc2O)c(=O)c1	5.9	2.9	3.0	17.7	26.7	.	.
CC(=O)N1CCN(C(=S)c2ccc(N(C)C)cc2)CC1	10.5	-0.5	16.8	1.4	8.6	.	.
S=C(NCCSCc1ccc(Cl)cc1)Nc1ccccc1	52.1*	-12.9	41.9*	41.1	44.9	34.3*	-19.2
Cc1ccc(S(=O)(=O)N(CC(=O)N2CCCC2)C2CCCCC2)cc1	14.1	3.4	12.1	9.7	11.8	.	.
COCCn1c(C)cc(/C=C(\C#N)C(=O)OCC(=O)N(C)c2c(N)n(Cc3ccccc3)c(=O)[nH]c2=O)c1C	16.8	1.5	13.7	19.6	13.1	.	.
O=C(Cn1ccc(C(F)(F)F)n1)N=Nc1c(O)[nH]c2ccccc12	23.6	-17.4	14.8	8.3	11.4	.	.
CCOC(=O)c1c(C)n(C)c2ccc(O)c(CN3CCN(C)CC3)c12	-12.0	-2.0	-15.6	7.5	-17.6	.	.
O=C(CC(Cc1ccccc1)C(=O)O)Nc1cccc(C(F)(F)F)c1 (configuration not stated)	8.7	1.3	-15.3	-0.8	21.2	.	.
COc1cc2c(cc1OC)C(c1ccc(-c3ccc(Cl)cc3Cl)o1)=NCC2	47.6*	-8.4	51.1*	26.8	44.6	26.6	35.6*
C/C(=N/NC(=O)c1cc2ccccc2cc1O)C1C(=O)c2ccccc2C1=O	20.1	83.3*	46.8*	13.0	26.8	32.3*	.
Cc1ccc(-n2nc(C)c(Sc3ccccc3[N+](=O)[O-])c2N)cc1	43.8*	-1.1	43.9*	18.7	48.2	34.5*	33.0*
O=C(Nc1ccc2c(c1)OCO2)O[C@@H]1C[C@H]2CCC(=O)N3CC[C@@H](C1)[C@@H]23	-3.4	3.4	-13.6	19.2	3.8	.	.
